{"source": "PubChem BioAssay (NCI)", "note": "About 83,000 compounds went through this panel and 20% of them were active in at least one assay; those are over-represented in the sample as a whole.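 Each cell line was grown in a 96-well plate and treated with one concentration of compound for 48 hours. Values below 10 were considered active.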 Values without a mark were called inactive. The source made the active and inactive calls.", "data": [{"test_system": "SK-MEL-5 melanoma", "test": "NCI-60 one-dose screen, 48 h (100 = growth as untreated, 0 = no growth, -100 = all killed)", "details": "10 µM unless noted", "method": "Growth inhibition of the SK-MEL-5 human tumor cell line is measured as a screen for anti-cancer activity. Cells are grown in 96 well plates and exposed to the test compound for 48 hours. Compounds are tested at a single concentration, which is 10^-5 M for most compounds. The reported endpoint is percent growth (GI% or GIPRCNT), where numbers from 0 - 100% represent growth inhibition, and numbers from -100% - 0 represent cell death. For example, a value of 40 represents 60% growth inhibition. A value of 0 means no net growth occurred over the course of the experiment. A value of -40 indicates 40% of cells at the beginning of the experiment died by the end of the experiment. A value of -100 means all cells are dead at the end of the experiment.\nNCI-60 Human Tumor Cell Lines Screen was performed using the standard one-dose NCI protocol, which is described in more detail at https://dtp.cancer.gov/discovery_development/nci-60/default.htm.\nCompounds with GIPRCNT values below 10 were considered active. Activity score was based on GIPRCNT using the following formula: […]\nScore is 0 for GIPRCNT values of 100 or above, 50 for GIPRCNT values of 0, and 100 for GIPRCNT values of -100.", "values": [{"smiles": "COc1ccc(/C=N/OCC(O)CN2CCC(O)CC2)cc1OC1CCCC1", "note": "(stereo not given)", "growth": "98.8%"}, {"smiles": "Cc1cccc2c(=O)c3c(sc12)c(NCCNCCO)nc1ccccc13", "growth": "39.5%"}, {"smiles": "COc1ccc(C2OCC(C)(C)CO2)cc1OC", "growth": "96.5%"}, {"smiles": "CSc1ccc(OC(C)=O)cc1C", "growth": "98.8%"}, {"smiles": "COc1ccc(/C=N/NC(=O)c2cnn3c2NC(c2ccccc2)C3)cc1OC1CCCC1", "note": "(stereo not given)", "growth": "78.8%"}, {"smiles": "COCCOC1=C(Cl)C(=O)c2ccccc2C1=O", "growth": "-7.27% (active)"}, {"smiles": "Cc1nc(NC(=O)COc2cccc(/C=C3\\COc4ccccc4C3=O)c2)sc1C", "growth": "-81.8% (active)"}, {"smiles": "COc1ccc(OC2=CC(=O)c3ccc(C)nc3C2=O)cc1", "growth": "83.5%"}, {"smiles": "C=C[C@H]1C[C@@H]2C[C@@H]3[C@H]4C/C=C\\C(=O)NCCCC5NC(=O)C(=C(O)/C=C/[C@@H]4CC(=O)[C@H]3[C@@H]2[C@H]1C)C5=O", "note": "(stereo not given in full)", "growth": "-95.3% (active)"}, {"smiles": "COc1ccc(/C=C/C(=O)N2CCC(O)CC2)cc1OC1CCCC1", "growth": "99.3%"}, {"smiles": "Cc1ccc(S(=O)(=O)N2CCc3ccc(O)c4c3C2CCc2ccccc2-4)cc1", "note": "(stereo not given)", "growth": "105%"}, {"smiles": "O=C(Nc1ccc(Cl)c(Cl)c1)OCn1ncc2ccc([N+](=O)[O-])cc21", "growth": "95.7%"}, {"smiles": "Cc1nn(-c2ccccc2)c2nc3nc4c(c(N)c3c(-c3ccc(Cl)cc3)c12)CCCC4", "growth": "101%"}, {"smiles": "Nc1nc(N)c(C=Nc2ccc(Br)cc2)c(Nc2ccc(Br)cc2)n1", "growth": "108%"}, {"smiles": "c1ccc2cc(-c3n(Cc4ccc5ccccc5n4)c4ccccc4[n+]3Cc3ccc4ccccc4n3)ccc2c1", "growth": "-96% (active)"}, {"smiles": "COc1nc2c(cc1S(=O)(=O)c1ccccc1)CCc1c-2cnn1-c1cccc(Cl)c1", "growth": "88%"}, {"smiles": "C=C(C)CCCC(C)CC#N", "note": "(stereo not given)", "growth": "99.7%"}, {"smiles": "CN1CCN(CCCn2c3c(sc4ncccc43)c(=O)n3nnc(-c4ccccc4)c23)CC1", "growth": "-98% (active)"}, {"smiles": "COc1ccc(Sc2ccc3[nH]c(=O)nc(N)c3c2)cc1", "growth": "103%"}, {"smiles": "O=C(CC(O)c1ccccc1)Nc1ccccn1", "note": "(stereo not given)", "growth": "116%"}, {"smiles": "Cc1ccccc1-c1cc(-c2ccc(Br)s2)[nH]c(=O)c1C#N", "growth": "93.1%"}, {"smiles": "CCC(C)Oc1cc(/C=N/NC(=O)c2cnn3c2NC(c2ccccc2)C3)ccc1OC", "note": "(stereo not given)", "growth": "21.2%"}, {"smiles": "Cc1nc2cc(Nc3nc(Cl)nc(Nc4ccc(F)cc4)n3)ccc2n1Cc1ccccc1", "growth": "92.4%"}, {"smiles": "COc1ccc(-c2nn(-c3ccc(NC(=O)c4ccc(Cl)c(Cl)c4)cc3)cc2-c2ccncc2)cc1Cl", "growth": "5.09% (active)"}, {"smiles": "COc1cc(/C=C/c2cc(/C=C/c3ccc(O)c(OC)c3)n(-c3ccccc3)n2)ccc1O", "growth": "-86.5% (active)"}, {"smiles": "CC1CCCCN1S(=O)(=O)c1ccc(CN=C=S)cc1", "note": "(stereo not given)", "growth": "91.5%"}, {"smiles": "Cc1cc(C)c(S(=O)O)c(C)c1", "growth": "105%"}, {"smiles": "CON=C1C[C@]2(C[C@@H]3C[C@@H](C/C=C(\\C)C[C@@H](C)/C=C/C=C4\\CO[C@@H]5[C@H](O)C(C)=C[C@@H](C(=O)O3)[C@]45O)O2)O[C@H](/C(C)=C/C(C)C)[C@H]1C", "growth": "65.1%"}, {"smiles": "COc1ccc(NC(=O)c2ccc3c(c2)nc(-c2ccc(Cl)cc2)n3-c2cc(C(C)(C)C)[nH]n2)cc1", "growth": "70.7%"}, {"smiles": "CC(=O)N(CC(O)CO)c1c(I)c(C(=O)NCCO)c(I)c(C(=O)NCC(O)CO)c1I", "note": "(stereo not given)", "growth": "91.7%"}, {"smiles": "CCOC(=O)c1c(Cl)c2c(n1Cc1cc(OC)cc(OC)c1)-c1oncc1CCC2", "growth": "17.7%"}, {"smiles": "Cc1nc2ccc(Cl)cc2n1C", "growth": "99.6%"}, {"smiles": "O=C(N/N=C/c1ccc(OC(F)F)c(OC2CCCC2)c1)c1cnn2c1NC(c1ccccc1)C2", "note": "(stereo not given)", "growth": "70.9%"}, {"smiles": "Fc1c[c-]c(-c2ccccn2)c(F)c1.Fc1c[c-]c(-c2ccccn2)c(F)c1.[Cl][Pt+].[Cl][Pt+].c1ccc([PH+](C[PH+](c2ccccc2)c2ccccc2)c2ccccc2)cc1", "growth": "-70.8% (active)"}, {"smiles": "COc1ccc(OC)c2ncccc12", "growth": "102%"}, {"smiles": "CCOC(=O)c1cn2c3c(cc(F)cc3c1=O)C(CC)c1ccccc1C2", "note": "(stereo not given)", "growth": "63.7%"}, {"smiles": "COc1ccc(-c2nc3sc(C)nn3c2-c2nc3cc(C)c(C)cc3[nH]2)cc1", "growth": "93%"}, {"smiles": "Cc1nn(-c2ccccc2)c2nc3nc4c(c(N)c3c(-c3ccc(Cl)cc3)c12)CCC4", "growth": "99.4%"}, {"smiles": "CC1SC(c2ccc(Cl)cc2)N(CCc2cccs2)C1=O", "note": "(stereo not given)", "growth": "-99.2% (active)"}, {"smiles": "c1ccc(-c2n(Cc3ccc4ccccc4c3)c3ccccc3[n+]2Cc2ccc3ccccc3c2)cc1", "growth": "-98.1% (active)"}]}]}
